Screens: PubChem, The Scripps Research Institute Molecular Screening Center
Shown are actives, neighbours in structure and some others; about 3.5% of the full set was active somewhere.
TEAD-YAP block: TEAD-YAP interaction inhibition | AID 1259422 | HEK-TIYL cells, TEAD-Gal4/YAP UAS-luciferase luminescence | 640,000 compounds, 1.4% hits | inhibition, % at 9.12 µM; in the data active = inhibition above about 32%
MITF inh: inhibitors of human MITF; O75030; AlphaScreen MITF homodimerization, bead proximity signal; inhibition, % at 2.6 µM; 650,000 compounds, 0.91% hits; in the data active = inhibition above about 50%
Target sequence (O75030 whole entry, looked up): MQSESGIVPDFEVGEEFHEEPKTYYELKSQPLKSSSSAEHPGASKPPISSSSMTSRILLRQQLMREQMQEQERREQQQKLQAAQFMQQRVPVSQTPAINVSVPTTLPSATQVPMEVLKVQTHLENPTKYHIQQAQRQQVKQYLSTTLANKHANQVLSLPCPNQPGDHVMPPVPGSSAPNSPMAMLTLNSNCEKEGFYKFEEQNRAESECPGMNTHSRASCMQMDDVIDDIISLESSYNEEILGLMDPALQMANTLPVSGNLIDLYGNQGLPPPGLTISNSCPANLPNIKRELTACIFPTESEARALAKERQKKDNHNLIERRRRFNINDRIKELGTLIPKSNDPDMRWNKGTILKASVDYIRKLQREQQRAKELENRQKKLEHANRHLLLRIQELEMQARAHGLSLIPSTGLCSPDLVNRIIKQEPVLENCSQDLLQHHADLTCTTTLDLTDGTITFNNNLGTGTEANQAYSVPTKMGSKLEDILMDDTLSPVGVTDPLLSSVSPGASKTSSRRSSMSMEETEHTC
FBW7 act: human FBW7 E3 ligase activation, primary screen; Q969H0; AlphaScreen FBW7–phospho-cyclin E peptide binding, activator screen; normalized activity (activation), % at 26.1 µM; 650,000 compounds, 0.13% hits; AID 1259310; in the data active = normalized activity above about 1.9%;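 note: purified mutant Fbw7 with reduced substrate affinity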
GPR151 activ: activators of human GPR151; Q8TDV0; PathHunter beta-arrestin GPR151 cells, luminescence; activation, % at 11.2 µM; 650,000 compounds, 1% hits; AID 1508602; in the data active = activation above about 4.9%
MITF confirm: human MITF inhibition, confirmation | AID 1259372 | AlphaScreen MITF homodimerization, biotin/His-MITF beads | 4,700 compounds, 16% hits | shares compounds with MITF inh | inhibition, % at 2.6 µM;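 active = inhibition above a cutoff derived from the DMSO control wells, cut at about 28% in these data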;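 note: inhibitors lower the bead chemiluminescence by keeping MITF from dimerizing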
AlphaScreen intf2: AlphaScreen optical interference, counter-screen; shares compounds with MITF inh; LysRS AlphaScreen counterscreen, signal interference, triplicate; inhibition, % at 2.6 µM; 4,700 compounds, 7.6% hits;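 active = inhibition above a cutoff derived from the DMSO control wells, cut at about 30% in these data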
Numbers stand for hits.

`CN(C(=O)Cc1ccc(NC2=NC3CS(=O)(=O)CC3S2)cc1)C1CCCCC1` (stereo not given) gave TEAD-YAP block inactive, MITF inh 58, FBW7 act inactive, GPR151 activ inactive, MITF confirm 56 and AlphaScreen intf2 42.
`Cc1ccccc1CN1CCN(S(=O)(=O)c2ccc(Cl)cc2)CC1` gave TEAD-YAP block inactive, MITF inh 53.1, FBW7 act inactive, GPR151 activ inactive, MITF confirm inactive and AlphaScreen intf2 inactive.
Screening Cn1cccc1CN1CCN(Cc2ccncc2)CC1 returned TEAD-YAP block inactive, MITF inh 63.6, FBW7 act inactive, GPR151 activ inactive, MITF confirm inactive and AlphaScreen intf2 inactive.
Cn1c(=O)cc(N2CCCC2)n(Cc2cccc(C(F)(F)F)c2)c1=O was read as TEAD-YAP block inactive, MITF inh 67.9, FBW7 act inactive, GPR151 activ inactive, MITF confirm inactive and AlphaScreen intf2 inactive.
Screening FC(F)(F)c1cccc(CNc2ccnc(Nc3ccncc3)n2)c1 returned TEAD-YAP block inactive, MITF inh inactive, FBW7 act inactive and GPR151 activ inactive.
For CC1=C(C(=O)OC2CCCCCC2)C(c2ccc(Cl)c(Cl)c2)NC(=O)N1C (stereo not given) the results were TEAD-YAP block inactive, MITF inh inactive, FBW7 act inactive and GPR151 activ inactive.
`COc1ccc(N=Cc2c(O)n(-c3ccc(OC)cc3)c(=O)c3ccccc23)cc1` gave TEAD-YAP block inactive, MITF inh inactive, FBW7 act inactive and GPR151 activ inactive.
Cc1ccc(Cn2nnc3c(=O)[nH]c(C4CCN(C(=O)c5ccco5)CC4)nc32)cc1 was read as TEAD-YAP block inactive, MITF inh inactive, FBW7 act inactive and GPR151 activ inactive.
COc1ccc(C)cc1NC(=O)CNCCN1CCOCC1 was read as TEAD-YAP block inactive, MITF inh 87, FBW7 act inactive, GPR151 activ inactive, MITF confirm inactive and AlphaScreen intf2 inactive.
CCOC(=O)CN(C)Cc1ccccc1Br was read as TEAD-YAP block inactive, MITF inh 59, FBW7 act inactive, GPR151 activ inactive, MITF confirm inactive and AlphaScreen intf2 inactive.
`O=C(c1ccco1)N1CCC(N2CCN(c3ccccc3)CC2)CC1` gave TEAD-YAP block inactive, MITF inh inactive, FBW7 act inactive and GPR151 activ inactive.
For COc1cccc(OC)c1OCCN(C)C the results were TEAD-YAP block inactive, MITF inh 58.7, FBW7 act inactive, GPR151 activ inactive, MITF confirm inactive and AlphaScreen intf2 inactive.
`CCc1c(C)sc(NC(=O)Nc2ccc(Cl)cc2)c1C#N` gave TEAD-YAP block inactive, MITF inh inactive, FBW7 act inactive and GPR151 activ inactive.
Oc1cccc(Nc2nc(-c3ccncc3)cs2)c1 was read as TEAD-YAP block inactive, MITF inh inactive, FBW7 act inactive and GPR151 activ inactive.
Screening CCN1C(=O)/C(=C\c2cc(C)n(-c3ccccc3C)c2C)C(C(=O)OC)=C1C returned TEAD-YAP block inactive, MITF inh inactive, FBW7 act inactive and GPR151 activ inactive.
For CNc1nc(-c2ccccn2)nnc1-c1ccccc1 the results were TEAD-YAP block inactive, MITF inh 108, FBW7 act inactive, GPR151 activ inactive, MITF confirm 107 and AlphaScreen intf2 98.
S=c1[nH]nc(CN2CCSCC2)n1-c1cccc(Cl)c1 was read as TEAD-YAP block inactive, MITF inh 62.2, FBW7 act inactive, GPR151 activ inactive, MITF confirm inactive and AlphaScreen intf2 inactive.
Screening CC1CC(C)CN(c2ncnc3c2cnn3-c2ccccc2)C1 (stereo not given) returned TEAD-YAP block inactive, MITF inh inactive, FBW7 act inactive and GPR151 activ inactive.
Screening COc1ccc(OC)c(CN2CCN(Cc3cccc(C)c3)CC2)c1 returned TEAD-YAP block inactive, MITF inh 70.0, FBW7 act inactive, GPR151 activ inactive, MITF confirm inactive and AlphaScreen intf2 inactive.
Cc1ccccc1-n1nc2c(c1NC(=O)c1ccc(S(=O)(=O)N(C)C)cc1)CS(=O)(=O)C2 was read as TEAD-YAP block inactive, MITF inh inactive, FBW7 act inactive and GPR151 activ inactive.
CCCn1c(=O)/c(=C\c2cccc(Cl)c2)s/c1=C(/C#N)C(=O)N1CCOCC1 was read as TEAD-YAP block inactive, MITF inh inactive, FBW7 act inactive and GPR151 activ inactive.
Screening COc1cccc(-c2cnc(NCc3ccc(F)cc3F)n2C)c1 returned TEAD-YAP block inactive, MITF inh 51, FBW7 act inactive, GPR151 activ inactive, MITF confirm inactive and AlphaScreen intf2 inactive.
`Cc1ccccc1NS(=O)(=O)c1ccc2ccccc2c1` gave TEAD-YAP block inactive, MITF inh inactive, FBW7 act inactive and GPR151 activ inactive.
`O=C(NNC(=S)NCc1ccco1)c1ccccn1` gave TEAD-YAP block inactive, MITF inh 117, FBW7 act inactive, GPR151 activ inactive, MITF confirm 46 and AlphaScreen intf2 67.
Screening COc1cc(OC)cc(C(=O)N2CCN(Cc3ccccn3)CC2)c1 returned TEAD-YAP block inactive, MITF inh 57, FBW7 act inactive, GPR151 activ inactive, MITF confirm inactive and AlphaScreen intf2 inactive.
Cc1ccc2nc(NS(=O)(=O)c3ccc(O)c(C(=O)O)c3)sc2c1 was read as TEAD-YAP block inactive, MITF inh 64.7, FBW7 act inactive, GPR151 activ inactive, MITF confirm inactive and AlphaScreen intf2 inactive.
COc1cc(/C=N/Nc2ccc([N+](=O)[O-])cc2)ccc1O was read as TEAD-YAP block inactive, MITF inh inactive, FBW7 act inactive and GPR151 activ inactive.
For CCCCC[C@H](O)/C=C/[C@H]1C(=O)C[C@H](O)[C@@H]1C/C=C\CCCC(=O)OCC(O)CO (stereo not given in full) the results were MITF inh 71, GPR151 activ inactive, MITF confirm inactive and AlphaScreen intf2 inactive.
`CCOc1ccccc1N1CCN(C(=O)C2CCN(Cc3cccs3)CC2)CC1` gave TEAD-YAP block inactive, MITF inh 50.7, FBW7 act inactive, GPR151 activ inactive, MITF confirm inactive and AlphaScreen intf2 inactive.
CCc1ccc(-n2c(SCC(=O)NCc3ccco3)nc3n[nH]c(C)c3c2=N)cc1 was read as TEAD-YAP block inactive, MITF inh inactive, FBW7 act inactive and GPR151 activ inactive.
`CCOC(=O)c1ccc(OCC(O)CN2CCCC2)cc1` (stereo not given) gave TEAD-YAP block inactive, MITF inh 52.0, FBW7 act inactive, GPR151 activ inactive, MITF confirm inactive and AlphaScreen intf2 inactive.
COc1ccc(C(=O)N2CCN(CC3CC=CCC3)CC2)cc1OC (stereo not given) was read as TEAD-YAP block inactive, MITF inh inactive, FBW7 act inactive and GPR151 activ inactive.
COc1ccc(CN2CCN(C(=O)c3ccc([N+](=O)[O-])cc3)CC2)cc1 was read as TEAD-YAP block inactive, MITF inh 60, FBW7 act inactive, GPR151 activ inactive, MITF confirm inactive and AlphaScreen intf2 inactive.
Screening Cc1ccc(S(=O)(=O)N2CCN(C3CCCCC3)CC2)cc1 returned TEAD-YAP block inactive, MITF inh inactive, FBW7 act inactive and GPR151 activ inactive.
